Laboratory results taken from PubChem BioAssay AID2289 (National Center for Advancing Translational Sciences (NCATS), 2010).
“And” between values parts separate entries of the source, which are not always exact repeats. Equal values may be shown once. In all, about 340,000 compounds went through this assay and about 3,300 (0.97%) were called active. Inconclusive results (about 9%) are left out. Calls follow the shape of the dose curve; as a rule, active = well fitted inhibition curve with a large enough effect; inconclusive = small, poorly fitted or top-dose-only effect, or effect the other way; inactive = flat fitted curve, though single readings scatter. Some of the results follow.

Assay: qHTS Assay for Modulators of miRNAs and/or Inhibitors of miR-21; also: nearly all actives have a fitted effect of over 55% in size
Settings: HeLa miR-21-FLuc reporter, luciferase luminescence, 48 h; actives lower the signal
Source text: MLSCN Grant: 1 R21 NS059478-01 Assay Provider: Qihong Huang, The Wistar Institute NCGC Assay Overview: MicroRNAs (miRNAs) are endogenously encoded small (~20-25 nucleotides), nonprotein-coding RNAs that are involved in post-transcriptional repression of target messenger RNAs (mRNAs) (Le and Hannon, 2004). Estimated to be involved in the regulation of 30% of all protein-coding mRNAs (Filipowicz et al., 2008), miRNAs play a significant role in many biological processes including cellular differentiation and tissue development (Ghildiyal and Zamore, 2009).
NCGC Assay Protocol Summary: Reagents: HeLa cells stably expressing firefly luciferase (FLuc) under the control of a CMV promoter (upstream) and a miR-21 binding sequence directly downstream of the gene. These cells endogenously express miR-21. Control compounds used were compound C3 (provided by collaborator), N6-phenyladenosine (MP Biomedicals, 0215379625), and DMSO. Assay Summary: 6uL of HeLa miR-21-FLuc cells in assay buffer (DMEM, Invitrogen #21063-029; 10% FBS, HyClone #SH30071.03) were dispensed at 2000cells/well (3.3 x 10^5 cells/mL) into Greiner solid-white TC-treated 1536-well plates using a Multidrop Combi (Thermo Fisher Scientific). Plates were incubated for one hour at 37 degree Celsius, 95% humidity, 5% CO2. These assay plates were then treated with 23nL of compound or DMSO using a Kalypsys pin tool, which allows for delivery of a 24-point titration of each compound to the assay plate, with a final compound concentration ranging from approximately 40uM to 5pM. Assay plates were then incubated for 48 hours. After incubation, plates were allowed to come to RT for one hour prior to delivery of 3uL of 3X luciferase detection reagent. After a 15 minute incubation to allow for cell lysis, luciferase activity was measured using a ViewLux CCD imager (PerkinElmer), with an average exposure time of 2-12 seconds. Keywords: NIH Roadmap, MLPCN, MLSMR, qHTS, miR-21, microRNA, firefly luciferase, FLuc.
Potency is read from the fitted curve at half-maximal effect.

Potency, active:
CCCc1cc(C(=O)Nc2cc(Cl)ccc2O)no1 2.07 µM
C/C(=N\Nc1ccc(C)c(Cl)c1)c1cccnc1 13.1 µM
Cn1c(C(=O)NCC2CCCO2)cc2oc3ccccc3c21 (configuration not stated) 2.07 µM
C[C@H](NS(=O)(=O)c1ccc(Cl)cc1)C(=O)OCC(=O)NC(=O)Nc1ccc2c(c1)OCCO2 13.1 µM
Cc1ccc(OCc2cn3cccnc3n2)cc1 2.07 µM
COc1cccc(Nc2nc(N)nc(C(F)(F)F)n2)c1 18.5 µM
c1ccc2sc(-c3ccncc3)nc2c1 6.56 µM
Fc1ccc2nc(Nc3nc4cc5c(cc4s3)OCO5)sc2c1 1.65 µM
COc1ccc(-c2nc3c4ccccc4[nH]c(=O)n3n2)cc1 3.69 µM
Nc1c(Cl)cc2c(c1Oc1ccccc1)C(=O)c1ccccc1C2=O 4.14 µM
Cc1ccc(Nc2ncnc3sc(C)c(C)c23)cc1 14.7 µM
CCCSc1nsc(NC(=O)CC)n1 0.521 µM
Cc1ccc(NC(=O)c2sc3nc(N)c(C#N)cc3c2N)cc1 5.85 µM
COc1ccc(NC(=S)c2ccc(N(C)C)cc2)cc1 1.17 µM
C/C(=N\Nc1nc2ccccc2s1)c1ccc2c(c1)OCO2 10.4 µM
COc1ccccc1C(=O)Nc1ccc2c(c1)OCO2 9.27 µM
CCCc1cc(C(=O)Nc2cccc(Cl)c2C)no1 6.56 µM
Cc1nc2ccccc2nc1N/N=C/c1ccc(O)cc1 18.5 µM
S=C(Nc1ccccc1)c1nc2ccccc2s1 2.07 µM
COc1cccc(NCCC(=O)c2cccc([N+](=O)[O-])c2)c1 13.1 µM
CCOC(=O)c1sc2nc(-c3ccccc3)ccc2c1N 0.0927 µM
C/C(=N\NC(=O)c1sccc1C)c1ccncc1 2.93 µM
O=C(CSc1nnc2sc3ccccc3n12)c1ccco1 16.5 µM
O=C(Nc1ccccc1)OCCOc1ccccc1 3.69 µM
Nc1nnc(-c2ccc(Cl)cc2Cl)s1 8.26 µM
Nc1nc(Nc2ccc(Cl)cc2Cl)nc(C(F)(F)F)n1 6.56 µM
Cc1ccc(NC(=O)CCOc2ccccc2)cc1 5.85 µM and 8.26 µM
CCCc1cc(C(=O)Nc2cc(C)ccc2O)no1 3.69 µM
COc1ccc(NC(=O)CCCn2c(=O)c3cccn3c3ccccc32)c(OC)c1 2.07 µM
Cc1ccc(NC(=O)Nc2ccc3c(c2)OCO3)cc1F 0.736 µM
CCOc1ccc(NC(=O)Cc2ccccc2)cc1 2.61 µM
COC(=O)Nc1ccc(OCc2ccccc2)cc1 5.21 µM
C=CCn1c2ccccc2c(=O)c2cc(C#CC3(O)CCCCC3)ccc21 0.414 µM
COc1ccc(CN=C(C)c2c(C(F)(F)F)[nH]n(-c3nc4ccccc4s3)c2=O)cc1 7.36 µM
Cc1nc(Cl)cc(N/N=C/c2ccc(O)cc2)n1 18.5 µM
CCC(=O)NC(=S)Nc1ccc(-c2nc3ccc(C)cc3s2)cc1 8.26 µM
COc1ccc(/C(C)=N/Nc2nncc3ccccc23)cc1 0.826 µM
CC(C)(C)c1ccc(-c2noc(-c3ccno3)n2)cc1 1.17 µM
Clc1ccc(N/N=C/c2ccncc2)cc1Cl 8.26 µM
Fc1ccc(-c2cc(-c3nc(-c4ccccc4)no3)[nH]n2)cc1 5.85 µM
CN(C)Cc1c(-c2ccc(Cl)cc2)nc2ccccn12 6.56 µM
CC1CCN(C(=O)c2cc3c(=O)n4ccccc4nc3s2)CC1 14.7 µM
Cc1ccc(-c2nc(C#N)c(NCC3CCCO3)o2)cc1 (configuration not stated) 13.1 µM
CCCCOC(=O)Nc1ccc2c(C)cc(=O)oc2c1 1.17 µM
Nc1cc(N)nc(SCCOc2ccccc2)n1 11.7 µM
O=C(O)c1cnn(-c2nc(-c3ccc(Br)cc3)cs2)c1C(F)(F)F 11.7 µM
CCC(C)(C)c1ccc2c(c1)C(=O)c1ccccc1C2=O 1.65 µM
Nc1nnc(COc2ccc(Br)cc2Br)s1 5.21 µM
O=C(O)c1cccc(NC(=S)N/N=C/c2ccccc2OCc2ccc(Br)cc2)c1 11.7 µM
Cc1cc(N2CCN(C)CC2)nc2ccc(NC(=O)Nc3ccccc3)cc12 7.36 µM
Clc1ccccc1-c1nc2ccccc2[nH]1 1.31 µM
Cc1sc(NC(=O)c2ccccc2)c(C#N)c1-c1ccccc1 0.826 µM
CCOc1ccc(C2=NC(c3ccc(OC)cc3)=Nc3ccc(Cl)cc3N2)cc1 18.5 µM
CSc1nnc(-c2cc3c(s2)-c2ccccc2CC3)o1 1.17 µM
c1csc(CSc2nnc3sc4ccccc4n23)c1 8.26 µM
Clc1ccc(COc2ccccc2-c2ccnc3ncnn23)cc1 13.1 µM
COc1ccc(C(=O)NC(=S)NC2CCCCC2)cc1 7.36 µM
Fc1ccccc1-c1nc(-c2ccccc2)no1 1.17 µM
COc1ccc(NC(=S)Nc2ccccn2)cc1 2.93 µM
Cc1cc(N2CCN(C)CC2)nc2ccc(NC(=O)Nc3ccccc3Cl)cc12 0.585 µM
COc1ccc(-c2nnc3c4ccccc4c(C)nn23)cc1 8.26 µM
Cc1ccc(NC(=O)Nc2ccc3c(c2)OCO3)nc1 2.33 µM
O=C(Nc1ccc(F)cc1)c1nsc(Cl)c1Cl 1.65 µM
COc1ccc(CNc2nc(-c3ccccc3)nn2C(=O)c2ccc([N+](=O)[O-])cc2)cc1 14.7 µM
CN(C)c1ccc(/C=N/N=C/c2ccccc2O)cc1 2.61 µM
CCc1c(C)sc(NC(=O)c2ccco2)c1C#N 11.7 µM
COCC(=O)Nc1ccc(OCc2ccccc2)cc1 11.7 µM
